Data: PubChem BioAssay (EPA / NIEHS)
The source made the active and inactive calls. The calls were made as follows: active = hit-call score of the fitted dose curve at least 0.9, where 1 is the maximum; inactive = score below 0.9.

Assay: BSK_3C_SRB: Viability Assessment in the BioMAP Diversity Plus: 3C Assay (AID 2283023);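 also: cells read 24 h after compound dosing; fitted both ways against DMSO so a hit may be signal rise or drop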
Details: primary human endothelial cells (HUVEC)
Method in brief: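 Cells were dosed with chemical, cultured 24 h, fixed with 10% TCA, stained with 0.1% SRB and read at 560 nm. Human umbilical vein endothelium was used; DMSO served as negative control and baseline.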

Row | SMILES | outcome | AC50
1 | O=[N+]([O-])c1ccccc1 | inactive | 
2 | CCOP(=S)(S)OCC | inactive | 
3 | CC(C)(C)OOC(C)(C)C | inactive | 
4 | CC(C)Nc1ccc(Nc2ccccc2)cc1 |  | 11 µM (active)
5 | CC(C)(C)c1ccc(O)cc1 | inactive | 
6 | CC(Cc1ccc(OCC(=O)O)cc1)NCC(O)c1csc(C(F)(F)F)n1 (stereo unspecified) | inactive | 
7 | COCCOCCO | inactive | 
8 | ClC(Cl)c1ccccc1 | inactive | 
9 | COP(=O)(CCC(=O)NCO)OC | inactive | 
10 | Nc1ccc(Cl)cc1 | inactive | 
11 | C=CC(=O)OCC(F)(F)C(F)F | inactive | 
12 | COP(=O)(O)OC | inactive | 
13 | CCCCN(CCCC)SN(C)C(=O)Oc1cccc2c1OC(C)(C)C2 |  | 29.5 µM (active)
14 | CCOS(=O)(=O)OCC | inactive | 
15 | O=c1ssc(Cl)c1Cl |  | 5.07 µM (active)
16 | c1ccc(OP(Oc2ccccc2)Oc2ccccc2)cc1 | inactive | 
